# p-CIP stab down = lowers stability of the mouse p/CIP coactivator protein. 0.01% of 290,000 active. Q05BA5. decrease of EGFP signal, % at 10 µM. F442A p/CIP-EGFP cells, EGFP fluorescence, 16 h;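 active = EGFP signal decrease of at least 30% at 10 µM or well 3 SD below plate mean, unless failing retest; inactive = the rest, including hits failing retest or dose response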
# JMJD2C inh = blocks human GASC-1 demethylase activity; inhibition, % at 2.35 µM; 0.069% of 330,000 active; GST-JMJD2C(1-420) H3K9me3 demethylation, DELFIA europium; Q9H3R0;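 active = more than half of a compound's replicate wells show inhibition beyond 50%, single wells judged on their own value; inconclusive = some, but no more than half, of replicates pass 50% inhibition; inactive = no replicate passes 50% inhibition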;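 note: signal counts dimethyl H3K9 product captured on neutravidin plate; 0% = median of DMSO wells and 100% = 0.3 times that DMSO median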
# Target sequence (Q9H3R0 1-420 limits assumed): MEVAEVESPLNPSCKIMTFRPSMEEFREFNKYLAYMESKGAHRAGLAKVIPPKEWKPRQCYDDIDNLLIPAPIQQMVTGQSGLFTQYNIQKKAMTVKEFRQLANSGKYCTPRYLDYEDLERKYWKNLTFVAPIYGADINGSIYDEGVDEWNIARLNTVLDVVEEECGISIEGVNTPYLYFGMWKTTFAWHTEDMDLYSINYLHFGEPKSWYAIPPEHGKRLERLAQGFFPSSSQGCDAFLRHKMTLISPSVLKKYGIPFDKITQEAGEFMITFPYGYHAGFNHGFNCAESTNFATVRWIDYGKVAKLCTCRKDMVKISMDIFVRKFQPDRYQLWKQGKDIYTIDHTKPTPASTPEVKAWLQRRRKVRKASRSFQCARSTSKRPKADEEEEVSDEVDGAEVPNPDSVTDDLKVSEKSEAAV
# VLA-4 inh = inhibition in a human VLA-4 binding assay; inhibition, % (about 7 µM as worked out from the volumes in the protocol); AID 2557; VLA-4 expressing cells, ligand binding flow cytometry; 0.2% of 330,000 active; in the data active = inhibition above about 50%
# GPR7 antagonist = blocks human GPR7 receptor signaling | AID 1861 | inhibition, % at 4.4 µM | GPR7-expressing cells, fluorescence antagonist assay | 1.1% of 290,000 active | P48145; in the data active = inhibition above about 16%, passing the limit was not always enough;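 note: cells stimulated with the agonist NPW; 0% = agonist with vehicle and 100% = vehicle without agonist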
# The depositor's hits bear a star; i = inactive; u = inconclusive; x = no result given. The list is not random: actives were taken first. Their share in the collection is about 1.2%.
SMILES,p-CIP stab down,JMJD2C inh,VLA-4 inh,GPR7 antagonist
CCOC(=O)C(C)Oc1ccsc1C(=O)OC (stereo not drawn),2.7,51.1*,14.3,-3.4
CC(CN1CCCC1)OC(=O)COc1ccccc1 (stereo not drawn),0.0,50.1*,10.8,2.9
CN(C)C1=NCCN1CCc1ccc(F)cc1,x,7.5,45.5,x
Cc1ccc(C)c(NS(=O)(=O)c2cc(C(=O)Nc3cccc(N(C)S(C)(=O)=O)c3)ccc2C)c1,-3.1,17.5,6.1,2.0
FC(F)(F)c1cnc(COc2ccc(Cl)cc2Cl)c(Cl)c1,-6.0,53.7,-13.8,-8.8
O=C(Nc1ccccc1)Nc1cnccn1,-12.6,-177.8,-11.2,-0.3
C[C@H]1CN(CCc2ccccc2)C(=O)[C@@H]1CC(=O)NCc1ccccc1,-2.4,60.6*,-7.8,-2.6
COc1c(F)c(F)c(C(=O)Nc2c(C)cc(Br)cc2C)c(F)c1F,9.2,-0.7,7.1,-7.2
Fc1ccccc1CSc1nncn1NCc1cccs1,1.9,11.8,-3.6,18.9*
O=C1c2c(O)cc(O)cc2O[C@H](c2ccc(O)c(O)c2)[C@H]1O,x,0.5,6.3,-11.9
CCN1/C(=C/C=C/c2oc3ccc(-c4ccccc4)cc3[n+]2CC)Oc2ccc(-c3ccccc3)cc21,i,8.4,x,97.8*
CCOc1ccc(NC2=NCC(=O)N2Cc2cccs2)cc1,-7.6,-10.9,-16.9,7.5
O=C(OCCOc1ccccc1Cl)c1ccc(-n2cnnn2)cc1,-3.5,-6.7,0.0,17.2*
Cc1cc(C(=O)OCC(=O)Nc2ccc(S(N)(=O)=O)cc2)c2ccccc2n1,61.7*,2.8,12.7,3.6
CNc1cc(C)nc(-n2nc(C)cc2C)n1,-3.8,-6.4,-13.2,-1.3
COc1ccc(NC(=S)NCc2ccc(S(N)(=O)=O)cc2)cc1OC,6.5,56.2*,11.8,-6.8
O=C(CS(=O)(=O)c1ccccc1)c1ccc2c(c1)OCCO2,-4.6,-1.0,17.3,17.9*
CN(C)c1ccc(P(=O)(COc2ccc([N+](=O)[O-])cc2)c2ccc(N(C)C)cc2)cc1,-2.0,-8.4,5.0,20.4*
O=C(COC(=O)c1ccccc1)NCc1cccs1,-18.4,0.1,-4.7,-11.1
CCCN(CCC)S(=O)(=O)c1ccc(Cl)c([N+](=O)[O-])c1,-3.3,10.9,14.7,42.5*
COc1ccc(S(=O)(=O)N(C)C[C@H]2Oc3c(NC(=O)CCC(F)(F)F)cccc3C(=O)N([C@H](C)CO)C[C@@H]2C)cc1,x,-3.5,15.9,x
COc1ccc(/C=C/C(=O)O)cc1Cl,-16.5,7.4,-1.3,-11.3
O=C(Cc1ccccc1)Nc1ccccc1N1CCN(c2ccccc2)CC1,5.3,12.0,1.0,-0.1
Cc1[nH]c2ccc(C(=O)N3CCN(c4ccccn4)CC3)cc2c1C,-9.3,-16.9,-6.5,7.9
O=C(NC1CCCc2ccccc21)c1ccc(Br)cc1 (stereo not drawn),2.1,57.7*,14.5,-2.8
SMILES,p-CIP stab down,JMJD2C inh,VLA-4 inh,GPR7 antagonist
CC(OC(=O)CNC(=O)c1ccc2ccccc2c1)C(=O)N(C)C1CCCCC1 (stereo not drawn),x,1.4,-10.8,x
CC1C=CCC2C(=O)N(c3ccc(OC(=O)c4ccco4)cc3)C(=O)C12 (stereo not drawn),-10.6,8.5,-7.9,18.5*
COCCn1c(C)cc(C(=O)COC(=O)c2ccc(Br)o2)c1C,2.2,-26.5,26.3,19.1*
Nc1nn(-c2ccccc2)c(N)c1N=Nc1ccc2c(c1)OCO2,-7.6,-6.1,-7.8,23.6*
O=C(O)c1cc(O)c2c(c1)[C@@H]([C@H]1c3cc(C(=O)O)cc(O)c3C(=O)c3c(O[C@@H]4O[C@H](CO)[C@@H](O)[C@H](O)[C@H]4O)cccc31)c1cccc(O[C@@H]3O[C@H](CO)[C@@H](O)[C@H](O)[C@H]3O)c1C2=O,x,91.3*,14.3,x
OC(c1cc(-c2ccc(Cl)cc2)nc2ccccc12)C1CCCCN1 (stereo not drawn),-1.3,-11.2,36.6,62.9*
CCC(C)NCCC(=O)Nc1ccc(Cl)c(S(=O)(=O)Nc2ccc(Cl)cc2)c1 (stereo not drawn),-2.6,-2.0,21.6,32.5*
O=C(Cn1nc(-c2ccc(Cl)cc2)ccc1=O)NCC1COCCO1 (stereo not drawn),-7.4,71.4*,-7.0,-8.4
CCN(CC)S(=O)(=O)c1ccc(N2CCOCC2)c(NS(=O)(=O)c2ccc(C)cc2)c1,9.9,1.6,5.9,13.0
O=C(Nc1cccnc1)c1ccc(COc2cc(Cl)ccc2Cl)o1,-0.5,-7.5,2.8,23.1
COc1ccccc1NS(=O)(=O)c1cc(NC(=O)C2CCCO2)ccc1C (stereo not drawn),x,-0.5,-5.7,x
CCOC(=O)COc1ccc(S(=O)(=O)NCc2ccncc2)cc1,0.5,-4.4,17.3,18.1*
CN1C(=O)C(C)(C)c2cc(S(=O)(=O)N(C)Cc3ccccc3)ccc21,5.3,-8.4,-3.8,1.0
CCCN1C(=O)c2ccc(C(=O)Nc3cc(C)ccc3O)cc2C1=O,-7.2,57.2*,15.5,-6.5
COc1ccc(S(=O)(=O)Nc2cccc3c2O[C@H](CN(C)Cc2ccc(C(=O)O)cc2)[C@@H](C)CN([C@H](C)CO)C3=O)cc1,x,58.2*,22.7,x
CC(C)(c1ccccc1)c1ccc(OCCCN2CCNCC2)cc1,-19.1,-1.0,26.4,-1.4
CCN1CCCC1CNC(=O)C(=O)NCc1ccccc1 (stereo not drawn),-0.1,5.7,10.8,-6.7
O=C(O)CCC(=O)c1ccc2c(c1)OCCO2,-6.3,157.0,5.5,-4.5
CCN(CC)S(=O)(=O)c1ccc(NC(=O)CSc2nnc(-c3cccc(OC)c3)n2C)cc1,-15.5,5.5,12.9,-0.2
CC(=O)c1ccc(N2CCN(C(=S)Nc3ccc(Oc4ccccc4)cc3)CC2)cc1,-50.8,5.6,-2.8,23.7*
COc1cccc(NC(=O)COc2cccc(-n3cnnn3)c2)c1,-5.4,-2.8,0.6,9.8
COc1ccc(Cl)cc1C(=O)Nc1ccccc1N1CCN(C(=O)C(C)C)CC1,6.2,-3.6,17.0,19.9*
CC1CN(c2ccc([N+](=O)[O-])c(NCCOc3ccccc3)c2)CC(C)N1 (stereo not drawn),3.7,3.4,14.3,21.3
Cc1ccc(C)c(NS(=O)(=O)c2cc(C(N)=O)ccc2C)c1,6.4,-1.2,10.1,14.4*
CC(=O)c1ccc(N2CCN(C(=O)Nc3ccc(Cl)cc3)CC2)cc1,11.7,-10.2,29.1,8.5
SMILES,p-CIP stab down,JMJD2C inh,VLA-4 inh,GPR7 antagonist
CSc1cccc(NC(=O)C2CCCN(S(=O)(=O)c3ccc(F)cc3)C2)c1 (stereo not drawn),-5.8,-0.8,2.5,19.0*
Cc1ccc(S(=O)(=O)N(CC(=O)NCc2ccccc2Cl)C(=O)N2CCN(C)CC2)cc1,x,u,0.1,x
CC1C/C(=C/c2ccncc2)C(=O)/C(=C/c2ccncc2)C1 (stereo not drawn),-9.5,18.2,28.4,24.4*
FC(F)(F)c1cccc(NC(=S)NCc2ccc(Cl)cc2)c1,2.5,-2.2,8.5,28.4*
O=C(CNc1ccccc1)N/N=C/c1ccc([N+](=O)[O-])cc1,1.9,-0.7,61.8*,-4.2
Cc1cc(=O)[nH]c(N2CCCNCC2)n1,-10.9,-6.6,6.7,-16.6
COc1ccccc1NCC(O)Cn1c2ccccc2c2ccccc21 (stereo not drawn),-4.6,-0.5,19.2,6.4
O=C(CN1C(=O)NC2(CCCCCC2)C1=O)Nc1ccc2c(c1)CCC2,-13.5,0.1,0.2,70.4*
